From PubChem BioAssay (NCATS)
Results filed as inconclusive are left out. Active and inactive are the calls of the source. The call rests on the fitted dose curve; in most records, active means well fitted curve in the direction sought with a large enough effect; inconclusive means small, poorly fitted or top-dose-only effect, or another doubt; inactive means no such curve, though single readings can be large; an effect the other way counts as inactive or inconclusive.

What was measured:
[1] = qHTS of pediatric cancer cell lines to identify multiple opportunities for drug repurposing: Primary screen for RD cells (AID 1347104); further: nearly all actives have a fitted effect of over 55% in size; further: potency means the concentration at half of the fitted maximal effect
Outline: (§1)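 500-1,000 cells/well; 5 h pre-incubation 37 °C/5% CO2; compound pinned; 48 h; CellTiter-Glo, 15 min RT; luminescence. MIPE 11-pt from 0.78 nM, NPC 8-pt from 0.59 nM final. Bortezomib 2.3 µM final as positive control.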

[2] = qHTS of pediatric cancer cell lines to identify multiple opportunities for drug repurposing: Primary screen for MG 63 (6-TG R) cells (AID 1347105); further: nearly all actives have a fitted effect of over 50% in size; further: potency means the concentration at half of the fitted maximal effect
Outline: as §1

[3] = qHTS of pediatric cancer cell lines to identify multiple opportunities for drug repurposing: Primary screen for control Hh wild type fibroblast cells (AID 1347106);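 further: series mostly up to about 46 µM; a drop in luminescence marks cytotoxicity and a rise apparent proliferation; nearly all actives have a fitted effect of over 55% in size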
Outline: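 Viability after 48 h compound treatment at 37C, 500-1,000 cells/well, read as ATP luminescence with CellTiter-Glo. Primary screens used 11-point (MIPE, 0.78 nM-46 µM) or 8-point (NPC, 0.59 nM-46 µM) final concentrations; follow-up screens used 11-point dilutions.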

[4] = qHTS of pediatric cancer cell lines to identify multiple opportunities for drug repurposing: Primary screen for Rh30 cells (AID 1347107); further: series mostly up to about 46 µM; nearly all actives have a fitted effect of over 75% in size
Outline: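 Cells (500-1,000/well) in growth media were settled 5 h at 37 degrees C, then given compounds for 48 h. Viability was read as CellTiter-Glo luminescence. Primary runs used MIPE at 11 points (0.78 nM-46 µM) and NPC at 8 points (0.59 nM-46 µM); follow-ups used 11 points.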

[5] = qHTS of pediatric cancer cell lines to identify multiple opportunities for drug repurposing: Primary screen for Rh41 cells (AID 1347108);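 further: series mostly up to about 46 µM; luminescence drop marks cytotoxic hits; nearly all actives have a fitted effect of over 70% in size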
Outline: as §1

Measured: Potency

Oc1c(Cl)cc(Cl)c(Cl)c1Cc1c(O)c(Cl)cc(Cl)c1Cl
inactive: [3] | [4]
active: [1] 11.9 µM | [2] 6.68 µM

CC(=C(CCOC(=O)C(C)C)SSC(CCOC(=O)C(C)C)=C(C)N(C=O)Cc1cnc(C)nc1N)N(C=O)Cc1cnc(C)nc1N
inactive: [1] | [2] | [3] | [4] | [5]

CC(=O)Nc1ccc(OCC(O)CNC(C)C)cc1 (stereo unspecified)
inactive: [1] | [2] | [3] | [4]

OCc1ccccn1
inactive: [1] | [2] | [3] | [4] | [5]

Cc1cc(-c2ccccc2)nnc1NCCN1CCOCC1
inactive: [1] | [2] | [3] | [4]

O[C@@H](c1cc(C(F)(F)F)nc2c(C(F)(F)F)cccc12)[C@H]1CCCCN1
inactive: [3]
active: [1] 23.7 µM | [2] 26.6 µM

NCCNc1cccc2ccccc12
inactive: [1] | [2] | [3] | [4] | [5]

C[C@]12CCC(=O)C=C1C=C[C@@H]1[C@@H]2CC[C@@]2(C)[C@H]1CC[C@@]21CCC(=O)O1
inactive: [1] | [2] | [3]

CC(=O)Nc1ncc([N+](=O)[O-])s1
inactive: [1] | [2] | [3] | [4] | [5]

Nc1ccc(C(=O)NCC(=O)O)cc1
inactive: [1] | [2] | [3] | [4] | [5]

C/C=C/c1ccc(O)c(OC)c1
inactive: [1] | [2] | [3] | [4] | [5]

Cc1ccc2c(Br)cc(Br)c(O)c2n1
inactive: [3]
active: [1] 10.6 µM | [2] 13.3 µM

Cc1ccc(-c2ncc(Cl)cc2-c2ccc(S(C)(=O)=O)cc2)cn1
inactive: [1] | [2] | [3] | [4] | [5]
